# Screening results (PubChem)
# KB-V1 cytotox: kills drug-selected multidrug resistant KB-V1 cells; Potency, µM (top dose mostly 46.1 µM), most hits filed as cytotoxic; KB-V1 MDR cells viability, CellTiter-Glo, 72 h; 400,000 tested, 3.4% active; further: nearly all actives have a fitted effect of over 60% in size
#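 Drug-selected KB-V1 cells, grown in DMEM lacking phenol red with 10% FBS, receive compound titrations; after three days at 37 degrees C, surviving cell ATP is quantified by CellTiter-Glo luminescence and responses normalized and curve-fitted.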
# SW480 rerep: induces DNA re-replication in SW480 colon adenocarcinoma cells | SW480 DNA re-replication, Hoechst DNA content imaging, 48 h | Potency, µM (titrated, usually from 46.1 µM), usual class: activators | 340,000 tested, 1.8% active | AID 624297; further: nearly all actives have a fitted effect of over 55% in size
#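 Compounds, transferred as 23 nL by pin tool, were incubated with cells for 48 hr; DNA content per nucleus was then quantified by Hoechst staining and fluorescence plate imaging.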
# HT1080 IDH1KD tx: toxicity to HT-1080 IDH1 knockdown cells (counter line); HT-1080 IDH1 knockdown viability, ATP luminescence, 48 h; Potency, µM (series often up to 46.1 µM), hits mostly cytotoxic; 360,000 tested, 2% active
#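 In this qHTS, HT-1080 cells depleted of IDH1 are exposed for 48 h at 37 °C to compound titrations. Toxicity is scored from CellTiter-Glo luminescence, with DMSO as full viability and medium alone as none.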
# MCF10A rereplic: DNA re-replication induction in MCF 10a cells. MCF 10A DNA re-replication, Hoechst nuclear intensity, 48 h. Potency, µM (top dose mostly 46.1 µM), actives largely listed as activators. 350,000 tested, 2.9% active. AID 624296; further: nearly all actives have a fitted effect of over 50% in size
# HT1080-NT tox: kills 2HG-producing HT-1080-NT fibrosarcoma cells | HT-1080-NT fibrosarcoma viability, CellTiter-Glo ATP luminescence, 48 h | 360,000 tested, 1.6% active | AID 686970 | Potency, µM (top dose mostly 46.1 µM), most hits filed as cytotoxic;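 further: NT is the 2HG producing partner of a matched IDH1 knockdown line; nearly all actives have a fitted effect of over 55% in size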
#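 Viability by CellTiter-Glo luminescence after 48 h compound exposure at 37C of HT-1080-NT cells (750/well, RPMI, 5% FBS). % activity scaled between DMSO wells and medium-only wells, then curve-fitted and categorized by curve class.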
# KB-3-1 tox: kills parental KB-3-1 adenocarcinoma cells. KB-3-1 viability, CellTiter-Glo ATP luminescence, 72 h. Potency, µM (top dose mostly 46.1 µM), usual class: cytotoxic. 400,000 tested, 1.4% active; further: nearly all actives have a fitted effect of over 60% in size
#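 Cells are dispensed, compounds pinned in, plates held at 37 °C for 72 h, then CellTiter-Glo is added and luminescence read after 10 minutes. Cell line: parental KB-3-1 in phenol-red-free DMEM, 10% FBS.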
# Hits are given with their value; – = inactive; ? = inconclusive; · = no result shown; [ ] = another dose, or the depositor's remark. In the library only some 7.9% were active in any assay of this set; here they are far more common. The call rests on the fitted dose curve; in most records, active means well fitted curve in the direction sought with a large enough effect; inconclusive means small, poorly fitted or top-dose-only effect, or another doubt; inactive means no such curve, though single readings can be large; an effect the other way counts as inactive or inconclusive.
SMILES,KB-V1 cytotox,SW480 rerep,HT1080 IDH1KD tx,MCF10A rereplic,HT1080-NT tox,KB-3-1 tox
CCOC(=O)N1CCN(C(=O)c2ccc3c(c2)NC(=O)/C(=C\c2ccc(OC)c(OC)c2)S3)CC1,–,–,–,–,–,?
CCN(CC)c1ccc2cc(C(N)=O)c(=N)oc2c1,?,?,–,18.4µM,–,–
CCN(CC)CCN1CCn2c3c(c4cc(C)ccc42)CCCC31 (configuration not stated),–,14.6µM,–,4.11µM,?,–
CCO/N=C/c1ccc(OC)c(Oc2nc(OC)cc(OC)n2)c1,–,–,–,?,–,–
Cc1cc(C)cc(S(=O)(=O)Nc2cccc(-c3ccc(N4CCOCC4)nn3)c2)c1,–,·,·,·,·,–
COc1ccccc1CCN1CCCC(CN(C)Cc2ccc(OCCO)cc2)C1 (configuration not stated),–,?,–,20.6µM,–,–
C=CCN1/C(=C(\C#N)C2=NS(=O)(=O)c3ccccc32)N(C)c2ccccc21,–,?,7.08µM,–,12.6µM,–
CCOC(=O)C1(Cc2cccc(F)c2)CCN(C(=O)COC)CC1,–,–,–,–,–,–
Cn1nc(C(C)(C)C)cc1NC(=O)Nc1cc(Cl)cc(Cl)c1,–,?,?,?,16.4µM,–
COc1cc(CCNC2=CC(=O)c3ncccc3C2=O)ccc1O,7.31µM,14.6µM,14.6µM,?,?,5.8µM
C=C1C(=O)O[C@H]2C[C@H]1[C@@H](OC(C)=O)C/C(C)=C/CC/C(C)=C\CC[C@]2(C)O,–,23µM,16µM,?,13µM,–
Cn1c(=O)[nH]c(=O)c2c1nc(Br)n2CCCSc1nc2ccccc2o1,?,7.3µM,?,13µM,?,?
CC1(C)Cc2ccccc2-c2nnc(SCC(=O)Nc3ccc4c(c3)OCO4)n21,4.1µM,–,–,–,–,–
CC(=O)N1CCCc2ccc(NS(=O)(=O)c3ccccc3)cc21,?,6.51µM,–,–,–,–
O=C(Nc1nc2ccc(S(=O)(=O)N3CCCCC3)cc2s1)C1CCCO1 (configuration not stated),–,?,–,–,–,?
Cc1nc(SCC(=O)Nc2ccc3c(c2)OCCO3)c2oc3ccccc3c2n1,16µM,–,–,–,–,–
Cc1ccc(NS(=O)(=O)c2cc([N+](=O)[O-])ccc2NNC(=S)Nc2cccc(Cl)c2)c(C)c1,?,·,?,–,?,–
CSc1ccc(S(=O)(=O)NCC(=O)OCCOc2ccccc2)cc1[N+](=O)[O-],–,–,–,?,–,–
CCOc1ccc2nc(NC(=S)N(C)C)sc2c1,?,–,–,–,–,–
CC1CCN(C(=O)/C=C/c2ccc(C(C)(C)C)cc2)CC1,?,–,–,18µM,–,–
O=C1C2C3C=CC(O3)C2C(=O)N1Cc1ccncc1 (configuration not stated),–,–,–,–,–,–
O=C(CC(C(=O)c1ccccc1)c1ccccc1)c1ccccc1 (configuration not stated),?,–,–,–,–,–
COc1ccc(C(=O)Nn2c(SCC(=O)N3CCC(C)CC3)nc3ccccc3c2=O)cc1,5.17µM,–,?,–,?,–
CC(C)(C)C(=O)Nc1nc(-c2ccc3c(c2)OCO3)cs1,?,–,–,–,–,–
O=C1NC(=O)N(Cc2ccccc2)CC1Br (configuration not stated),–,–,–,–,–,?
SMILES,KB-V1 cytotox,SW480 rerep,HT1080 IDH1KD tx,MCF10A rereplic,HT1080-NT tox,KB-3-1 tox
Cc1ccc(NNC(=O)C(O)(c2cccc(C(F)(F)F)c2)c2cccc(C(F)(F)F)c2)cc1,?,?,7.3µM,12µM,7.3µM,16µM
C/C(=N\NC(=O)CSc1nc(C)cc(C)n1)c1cccs1,–,–,–,–,–,–
COC(=O)c1ccccc1NC(=O)c1cnn2c(C(F)F)cc(C3CC3)nc12,–,–,?,?,?,–
COc1ccc(NC(=O)CN2CCc3ccccc3C2)cc1S(=O)(=O)N1CCOCC1,–,–,–,–,–,–
Cc1nc2ccccc2n1CC(O)COc1ccc(C(=O)O)cc1 (configuration not stated),–,·,·,·,·,–
O=C(C=Cc1ccccc1)CC(c1ccccc1)N1CCOCC1 (configuration not stated),–,3.7µM,?,3.7µM,4.1µM,?
Cc1cc(NCc2ccccn2)n2ncc(-c3ccccc3)c2n1,?,0.82µM,?,–,–,–
CC(=O)c1c(C(=O)O)c2ccccc2[nH]c1=O,–,–,–,–,–,–
O=C1Nc2ccccc2-c2nnnn2C1N1CCCC1 (configuration not stated),–,·,–,·,–,–
Cc1nc(CC(=O)Nc2nc(C(C)(C)C)cs2)cs1,–,–,–,–,–,–
CC(C)c1ccccc1NC(=O)CCc1nc2ccccc2s1,18.4µM,–,–,?,–,–
O=C(C1CCCCN1S(=O)(=O)c1ccccc1)N1CCN(Cc2ccccc2)CC1 (configuration not stated),–,–,–,–,–,?
CCOC(=O)/C=C/C(=O)Nc1ccccc1-c1ccccc1NC(=O)/C=C/C(=O)OCC,–,4.61µM,23.1µM,5.8µM,?,?
CC1CCN(CC(=O)Nc2ccccc2Sc2ccccc2)CC1,–,?,–,14.6µM,–,–
CS(=O)(=O)N(CC(=O)Nc1ccccc1Sc1ccccc1)C1CCCCC1,5.8µM,–,?,?,?,?
Cc1ccc(C)c2nc3sc(C(=O)N4CCOCC4)c(N)c3cc12,?,?,3.26µM,?,4.11µM,?
Cc1ccc(NS(=O)(=O)c2ccc3c4c(cccc24)C(=O)N3)c(C)c1,–,·,·,·,·,–
CCCn1c(NC(=O)c2ccccc2)nc2ccccc21,14.6µM,–,–,–,–,?
COc1ccc(Sc2nc3ccccc3n3c(C(F)(F)F)nnc23)cc1,–,–,–,–,–,–
C#CCOC(=O)Nc1cccn(Cc2c(Cl)cccc2Cl)c1=O,?,?,?,?,?,10µM
CCOc1ccc2[nH]c(=O)c(CN(Cc3ccco3)Cc3nnnn3Cc3ccccc3)cc2c1,?,–,–,?,–,–
COc1ccccc1N1CCN(c2cc(=O)n(Cc3ccc(F)cc3)c(=O)[nH]2)CC1,?,16µM,?,?,12µM,5.2µM
COc1ccc(/C(C)=N/NC(=O)c2cc(-c3cccnc3)nc3ccccc23)cc1,–,–,–,–,–,–
